HepG2 tox-1: HepG2 cytotoxicity, counter-screen for TGF-b inhibitors | Potency, µM (doses to about 46.1 µM), for inactives: at the highest dose activity change, negative = cytotoxicity, most hits filed as cytotoxic | HepG2 CAGA-GFP viability, ATP luminescence, 18 h | 410,000 tested, 0.76% active | AID 588856
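CellTiter-Glo luminescence gave cytotoxicity after 18 hours at 37 degrees C. The cells were HepG2 CAGA-GFP in 1% FBS DMEM, stimulated with 500 pg/mL TGF-beta after compound addition. %Activity was normalised to no-cell wells (complete cell-killing) and DMSO (no toxicity), and curves were fitted and classified.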
TGFb SMAD3 inh: TGF-b pathway inhibition. HepG2 CAGA-GFP TGF-b/SMAD3 reporter, GFP fluorescence, 18 h; TGF-beta stimulated, 500 pg/mL final. Potency, µM (titrated, usually from 46.1 µM), for the others: at the highest dose activity, negative = inhibition, hits mostly inhibitors. 410,000 tested, 1.2% active. AID 588855; note: % is set by controls: 0 for no effect and ±100 for the full control effect; nearly all actives have a fitted effect of over 65% in size
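Read-out: total well GFP (ex488/em500-530) summed from mean per-cell fluorescence. Cells: HEPG2 CAGA-GFP, 1% FBS DMEM, 18 h at 37 degrees C with 500 pg/mL final TGF-beta. Unstimulated wells served as the full-inhibition control; stimulated DMSO wells = 0%.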
KB-V1 cytotox: kills drug-selected multidrug resistant KB-V1 cells; AID 1347076; 400,000 tested, 3.4% active; Potency, µM (top dose mostly 46.1 µM), hits mostly cytotoxic; KB-V1 MDR cells viability, CellTiter-Glo, 72 h; note: % is set by controls: 0 for no effect and ±100 for the full control effect; nearly all actives have a fitted effect of over 60% in size
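Luminescent ATP read-out (CellTiter-Glo, 10 min) measures survival of drug-selected KB-V1 MDR cells after 72 h, 37 degrees C compound exposure. Medium: phenol-red-free DMEM, 10% FBS. Values from fitted concentration-response curves.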
HT1080-NT tox: kills 2HG-producing HT-1080-NT fibrosarcoma cells; HT-1080-NT fibrosarcoma viability, CellTiter-Glo ATP luminescence, 48 h; Potency, µM (top dose mostly 46.1 µM), for inactives: top-dose activity, negative = less viability, actives largely listed as cytotoxic; 360,000 tested, 1.6% active; AID 686970;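 note: NT is the 2HG producing partner of a matched IDH1 knockdown line; 0% = DMSO-treated cells and -100% = media-only wells without cells; nearly all actives have a fitted effect of over 55% in size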
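Viability by CellTiter-Glo luminescence after 48 h compound exposure at 37C of HT-1080-NT cells (750/well, RPMI, 5% FBS). % activity scaled between DMSO wells and medium-only wells, then curve-fitted and categorized by curve class.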
KB-3-1 cytotox: kills parental KB-3-1 adenocarcinoma cells | KB-3-1 viability, CellTiter-Glo ATP luminescence, 72 h | Potency, µM (doses to about 46.1 µM), actives largely listed as cytotoxic | 400,000 tested, 1.4% active | AID 1347075; note: % is set by controls: 0 for no effect and ±100 for the full control effect; nearly all actives have a fitted effect of over 60% in size
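Parental KB-3-1 viability, qHTS format: 72 h compound exposure, 37 °C; CellTiter-Glo; media-only wells and DMSO plates as controls; concentration-effect fits on corrected data.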
HT1080 IDH1KD tx: kills HT-1080 cells with IDH1 knockdown; HT-1080 IDH1 knockdown viability, ATP luminescence, 48 h; Potency, µM (titrated, usually from 46.1 µM), inactives show top-dose activity, negative = toxicity, hits mostly cytotoxic; 360,000 tested, 2% active; AID 686971;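 note: 0% = DMSO wells and -100% = cell-free medium wells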
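Cytotoxicity counter-line: IDH1KD HT-1080, 48 h, CellTiter-Glo. Curves classed by r2, magnitude and activity.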
TGFb confirm: confirmation of TGF-b signaling inhibitors in HepG2 reporter cells. Potency, µM (highest dose often 46.1 µM), for the others: at the top dose activity, negative = inhibition, actives largely listed as inhibitors. shares compounds with TGFb SMAD3 inh. HepG2 CAGA-GFP TGF-b reporter, GFP fluorescence, 18 h; cells stimulated with TGF-beta, 500 pg/mL. 1,600 tested, 63% active. AID 720534; note: % is set by controls: 0 for no effect and ±100 for the full control effect; nearly all actives have a fitted effect of over 65% in size
HepG2 tox-2: counter-screen for TGF-b inhibitors: cytotoxicity in HepG2 cells. shares compounds with TGFb SMAD3 inh. HepG2 CAGA-GFP viability, ATP luminescence, 18 h; cells stimulated with TGF-beta, 500 pg/mL. Potency, µM (titrated, usually from 46.1 µM), inactives show at the top dose activity, negative = cytotoxicity, hits mostly inhibitors. 1,600 tested, 27% active; note: % is set by controls: 0 for no effect and ±100 for the full control effect; nearly all actives have a fitted effect of over 70% in size
CCL64 TGFb inh: blocks TGF-b signaling in CCL64 reporter cells. 1,600 tested, 41% active. Potency, µM (doses to about 46.1 µM), without a hit: top-dose activity, negative = inhibition, usual class: inhibitors. AID 720536. shares compounds with TGFb SMAD3 inh. CCL64 CAGA-GFP reporter, TGF-b stimulated, GFP fluorescence, 18 h; note: nearly all actives have a fitted effect of over 65% in size
COP TGFb inh: TGF-b inhibition validated with COP promoter. Potency, µM (highest dose often 46.1 µM), inactives show at the highest dose activity, negative = inhibition, usual class: inhibitors. 1,600 tested, 3% active. shares compounds with TGFb SMAD3 inh. HepG2 COP-GFP TGF-b reporter, GFP fluorescence, 18 h; cells stimulated by added recombinant TGF-beta. AID 720537; note: nearly all actives have a fitted effect of over 70% in size
* = called active by the depositor; i = inactive; u = inconclusive; x = not tested or not shown. Only some compounds are listed: those with a hit (about 6.6% of all), similar ones and a draw of the others. Calls come from the whole dose curve; as a rule, active = well fitted curve in the direction sought with a large enough effect; inconclusive = small, poorly fitted or top-dose-only effect, or another doubt; inactive = no such curve, though single readings can be large; an effect the other way counts as inactive or inconclusive. Potency is the fitted concentration of half-maximal effect.

SMILES	HepG2 tox-1	TGFb SMAD3 inh	KB-V1 cytotox	HT1080-NT tox	KB-3-1 cytotox	HT1080 IDH1KD tx	TGFb confirm	HepG2 tox-2	CCL64 TGFb inh	COP TGFb inh
COc1cc(/C=N/NC(N)=O)cc(Br)c1OCc1ccc(C)cc1	-6%	-1%	i	-3%	i	0%	x	x	x	x
O=C(N/N=C/c1ccccc1Cl)c1ccncc1	7%	10%	i	-4%	i	-5%	x	x	x	x
COC(=O)N/N=C/c1cc(Cl)c(OCc2ccc(F)cc2)c(OC)c1	7%	6%	i	-26%	i	u	x	x	x	x
COc1cc(C2C3=C(COC3=O)Oc3cc4c(cc32)OCO4)ccc1O (stereo not drawn)	-4%	13µM*	4.6µM*	u	3.7µM*	u	-30%	8%	u	-17%
Cc1cc(C)cc(OCC(=O)Nc2cccc(-c3nc4ccccc4[nH]3)c2)c1	-62%	u	i	x	i	x	x	x	x	x
O=C(CN1C(=O)C2(SCC(=O)N2c2ccc(F)c(F)c2)c2ccccc21)NCCc1ccccc1 (stereo not drawn)	-11%	-14%	u	x	i	x	x	x	x	x
O=C1C(F)=CC(COC(c2ccccc2)(c2ccccc2)c2ccccc2)OC1n1cc(F)c(=O)[nH]c1=O (stereo not drawn)	-60%	5µM*	u	u	u	21µM*	2.9µM*	8.2µM*	2.3µM*	u
COc1ccc(/C=N\NC(=O)c2ccccc2[N+](=O)[O-])cc1COc1c(F)c(F)c(F)c(F)c1F	-4%	8.9µM*	i	4%	i	2%	2.6µM*	u	u	33%
Cc1ccc2c(C(=O)CN3CCSCC3)c(C)[nH]c2c1	-5%	7%	i	1%	i	-2%	x	x	x	x
CCCOc1ccc(C(=O)C(c2ccccc2)N2CCOCC2)cc1 (stereo not drawn)	-14%	-2%	i	-2%	i	-4%	x	x	x	x
CCN(C(=O)c1cccn(Cc2cccc(Cl)c2)c1=O)c1ccccc1	-13%	1%	u	x	i	x	x	x	x	x
COc1cccc(C(=O)N2c3nc(-c4ccco4)nn3C3(CCCCC3)[C@@H]3CCCC[C@@H]32)c1	-19%	-12%	x	x	x	x	x	x	x	x
CSc1cccc(NC(=O)CCCOc2ccc(Cl)cc2C)c1	-19%	13µM*	i	u	i	u	21µM*	-21%	16%	-16%
O=C(Nc1ccc2nc3n(c(=O)c2c1)CCCCC3)c1ccccc1[N+](=O)[O-]	-12%	9%	u	6%	i	-1%	x	x	x	x
COCCN(Cc1cc2cc3c(cc2nc1Cl)OCO3)C(=O)c1ccc(C)cc1	-24%	u	u	-14%	u	-12%	u	-13%	7%	10%
CCN(CC(=O)Nc1c(F)cccc1F)C(=O)C1CCN(C(=O)Nc2ccccc2)CC1	2%	-5%	i	0%	i	-4%	x	x	x	x
CCOC(=O)/C=C/c1ccc2c(c1)S(=O)(=O)N(C1CCCC1)[C@H]2CC(=O)OCC	0%	3%	u	x	i	x	x	x	x	x
CN1CCN(S(=O)(=O)c2ccc(Sc3nc4ccccc4[nH]3)c3nsnc23)CC1	1%	10µM*	i	13%	i	12%	-19%	6%	6%	9%
O=C(CCC(=O)N1CCN(S(=O)(=O)c2ccc3ccccc3c2)CC1)Nc1cc(Cl)cc(Cl)c1	-22%	7.1µM*	i	-5%	i	-14%	u	-22%	-16%	-9%
CC(C)CC(NC(=O)c1cccs1)c1nnc(SCc2ccc(Cl)c(Cl)c2)n1C (stereo not drawn)	-22%	5.6µM*	u	-21%	u	-34%	18µM*	18µM*	u	3%
C=C1C(=O)[C@]23C[C@H]1CCC2[C@@]1(C)C(C[C@@H]3O)[C@](C)(C(=O)O)C[C@H](O)[C@@H]1O (stereo partly drawn)	-2%	-4%	i	28%	i	-2%	x	x	x	x
CC(=O)Nc1ccc(SC[C@H](Cc2ccccc2)N2CC[C@@H](C(C)(C)C)CCC2=O)cc1	-10%	10µM*	u	u	u	16µM*	26µM*	u	u	60%
Fc1ccccc1N1CCN(c2c3c(nc4nncn24)CCC3)CC1	-15%	-19%	u	x	i	x	x	x	x	x
CCCCNc1c(-c2ccc(OC)c(SC(C)CC)c2)nc2ccc(Cl)cn12 (stereo not drawn)	-6%	10µM*	i	7%	i	-5%	u	-19%	u	-5%
Fc1ccccc1CNc1ccc(Cl)cc1	-20%	3%	i	3%	i	-20%	x	x	x	x
SMILES	HepG2 tox-1	TGFb SMAD3 inh	KB-V1 cytotox	HT1080-NT tox	KB-3-1 cytotox	HT1080 IDH1KD tx	TGFb confirm	HepG2 tox-2	CCL64 TGFb inh	COP TGFb inh
COc1ccc(N(C(=O)CCl)C(C(=O)NC2CCCCC2)c2cccnc2)cc1 (stereo not drawn)	11µM*	8.9µM*	21µM*	7.3µM*	10µM*	5.8µM*	7.3µM*	12µM*	9.2µM*	u
COCCN(Cc1cc2cc(C)c(C)cc2nc1Cl)C(=O)Nc1ccccc1	-17%	-1%	i	-16%	i	-1%	x	x	x	x
O=C(Nc1ccccn1)c1ccc([N+](=O)[O-])o1	-102%	10µM*	u	u	u	u	16µM*	u	u	22%
CCOC(=O)C1=CCN(S(=O)(=O)c2ccccc2F)C1c1cccc(Cl)c1 (stereo not drawn)	-18%	11µM*	i	-3%	i	-1%	u	3%	u	-1%
CCc1ccc(NC(=O)c2cc(S(=O)(=O)NC3CCCC3)ccc2F)cc1	-70%	u	x	x	x	x	x	x	x	x
COc1ccccc1NC(=O)c1ccc([N+](=O)[O-])o1	13µM*	2.8µM*	i	u	u	u	u	u	u	25%

Assay outcomes (PubChem)
